# From PubChem BioAssay AID588398 (Broad Institute, 2011)
# The whole screen tested about 1,200 compounds, of which about 110 (9.2%) were called active. About 8% were inconclusive and are not listed.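 Rule for the calls: active = pathway reporter half-maximal dose under half the control reporter's, or control reporter unaffected while pathway reporter is inhibited; inconclusive = either signal flat at 30 to 70% inhibition or poorly fitted; inactive = the rest.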 Not all results are given here. Potency and affinity values are given separately.
# Test: TES1-eGFP NF-kB reporter inhibition versus Tet-On dsRED, dose response, selectivity assay for LMP1 NF-kB inhibitor project, imaging, HEK293T, dual-color eGFP/dsRED, cherry-picks (AID 588398);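 note: 0% = median of neutral control wells and -100% = median of MG132 positive control wells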
# Conditions: 48 h; HEK293T Tet-On dsRED counter-screen channel, at 19.5 µM (top of the series); activity change, negative = inhibition: at the top concentration
row,SMILES,"activity change, negative = inhibition"
1,CC1CC(C)CN(S(=O)(=O)c2ccc(NC(=O)CCN3C(=O)C4CC=CCC4C3=O)cc2)C1 (stereo not given),-14% (inactive)
2,CCN(CC)S(=O)(=O)c1cccc(-n2c(O)c(C=Nc3ccccc3C(=O)O)c3ccccc3c2=O)c1,13.8% (inactive)
3,Cn1cc(SCC(=O)NCC2CCCO2)c2ccccc21 (stereo not given),7.65% (inactive)
4,Cc1ccc(CN2C(=O)CCC2C(=O)NCCCN2CCC(C)CC2)cc1 (stereo not given),8.48% (inactive)
5,O=Cc1ccc(-c2cccs2)s1,-98.5% (inactive)
6,COc1ccc(NC(=O)CCS(=O)(=O)c2ccc3c(c2)CCN3C(C)=O)cc1,6.17% (inactive)
7,C=CCn1c(C)c(C(C)=O)c(N2CCN(C(c3ccccc3)c3ccccc3)CC2)nc1=S,-16.5% (inactive)
8,O=C(N/N=C/c1cccs1)c1n[nH]c2c1CCCC2,10.9% (inactive)
9,COc1cc2oc(=O)cc(-c3ccc(-c4ccc(N(C)C)cc4)cc3)c2c(OC)c1OC,56.6% (inactive)
10,COc1ccc(C(=O)NCCNc2nc3cc(C)c(C)cc3cc2C)cc1,14% (inactive)
11,COc1ccc(C=Cc2ccc3ccccc3n2)c(OC)c1,10.7% (inactive)
12,O=C(c1sc2cc([N+](=O)[O-])ccc2c1Cl)N1CCOCC1,-12.8% (inactive)
13,O=C(N/N=C/c1sc2ccccc2c1O)c1cccc2ccccc12,-97.3% (inactive)
14,COc1cccc(C(=O)CC(=O)C(=O)Nc2ccc(C)cc2Cl)c1,4.92% (inactive)
15,COc1ccc(NC2=NCC(Cc3ccc(Br)cc3)S2)cc1 (stereo not given),57.7% (inactive)
16,O=C(O)c1ccc(C=NNC(=O)c2cccc3ccccc23)cc1,-1.92% (inactive)
17,O=C(N/N=C/c1ccc(O)cc1O)c1ccc(CN2C(=O)c3cccc4cccc2c34)cc1,-69.9% (inactive)
18,O=c1oc2ccccc2c(O)c1/C=N/c1ccccn1,-2.45% (inactive)
19,Cc1nnc(NC(=O)CSc2nnc(Cc3cccn3C)n2CCc2ccccc2)s1,-2.3% (inactive)
20,Cc1cccc(/C=N/NC(=O)CNc2cccc3ccccc23)n1,3.88% (inactive)
21,COc1ccc(O)c(/C=N/NC(=O)c2ccc(OCc3cccc(Br)c3)cc2)c1,22.7% (inactive)
22,CCOc1ccc(OCc2cccc(C(=O)N3CCCC3)c2)cc1,31.9% (inactive)
23,O=C(O)c1c2c(nc3ccccc13)/C(=C/c1ccc(O)cc1)CC2,-0.558% (inactive)

row,SMILES,"activity change, negative = inhibition"
1,O=[N+]([O-])c1ccc(O)c(/C=N/Nc2ncnc3c2cnn3-c2ccccc2)c1,0.818% (inactive)
2,COc1cccc(/C=N/Nc2ncnc(Cl)c2N)c1O,-99.6% (inactive)
3,O=C(/C=C/Nc1cccc(C(F)(F)F)c1)C(F)(F)F,9.44% (inactive)
4,Cc1ccc(C(=O)Nc2ccc3ncccc3c2)cc1,-2.36% (inactive)
5,CSc1ccccc1OCc1cc(C(=O)N2CCC[C@H]2C(N)=O)no1,18.8% (inactive)
6,Cc1nnc(SCC(=O)N2CCC(c3noc4ccc(F)cc34)CC2)s1,-92.2% (inactive)
7,NC(=O)c1sc2nc3c(c(-c4cccs4)c2c1N)CCCCC3,-17.8% (inactive)
8,O=C1c2ccccc2C(O)N1Cc1ccccc1 (stereo not given),5.47% (inactive)
9,S=C1SCN(Cc2ccccc2)CN1Cc1ccco1,12.6% (inactive)
10,Cc1[nH]n(-c2ccc(Br)cc2)c(=O)c1/C=N/NC(=O)c1ccccc1,-87.3% (inactive)
11,Cc1cc(C(=O)CSc2nnc(-c3cccs3)o2)c(C)n1-c1ccccc1,-4.58% (inactive)
12,CC1=C(C(=O)OCc2ccc3c(c2)OCO3)C(c2ccc(Cl)cc2)NC(=O)N1 (stereo not given),-87.8% (inactive)
13,CC(=O)Oc1ccc(C(=O)Nc2cccnc2)cc1,-6.76% (inactive)
14,O=C(O)c1cccc(Nc2ccnc(Nc3cccc(C(=O)O)c3)n2)c1,-17.6% (inactive)
15,O=C(CN1C(=O)c2ccccc2S1(=O)=O)Nc1ncc(Cl)cc1Cl,-4.81% (inactive)
16,Oc1[nH]c2ccccc2c1N=Nc1c(F)c(F)c(Cl)c(F)c1F,-13% (inactive)
17,CN(C)c1ccc(-c2nc3ccccc3n2C)cc1,12.4% (inactive)
18,COc1ccc(C(=O)N=c2nc3ccccn3s2)cc1,-14.4% (inactive)
19,COc1ccc(C(Nc2ccccn2)c2oc(CO)cc(=O)c2O)cc1 (stereo not given),-3.88% (inactive)
20,C[C@@H]1CN([C@@H](C)CO)C(=O)c2cc(NC(=O)Nc3ccccc3)ccc2O[C@H]1CN(C)C(=O)Nc1cccc2ccccc12,27.7% (inactive)
21,CCCC(=O)NC(c1ccc(C(C)C)cc1)c1ccc2cccnc2c1O (stereo not given),-83.8% (inactive)
22,CCC(=O)NC(c1ccc(C)cc1)c1ccc2cccnc2c1O (stereo not given),-80.4% (inactive)
23,CCCCC(=O)NC(c1ccc(OC)c(OC)c1)c1ccc2cccnc2c1O (stereo not given),-81.1% (inactive)

row,SMILES,"activity change, negative = inhibition"
1,CCCC(=O)NC(c1ccc(C)cc1)c1ccc2cccnc2c1O (stereo not given),-68.9% (inactive)
2,COc1cccc(C2=CC(=O)C[C@H](c3ccc4c(c3)OCO4)C2)c1,-1.55% (inactive)
3,C[C@@H]1CN([C@@H](C)CO)S(=O)(=O)c2ccc(/C=C/c3ccccc3)cc2O[C@@H]1CN(C)Cc1ccc(C(=O)O)cc1,89.4% (inactive)
4,CCCCCN=Cc1c(C)[nH]n(-c2nc3ccccc3s2)c1=O,-4.71% (inactive)
5,O=C(OCc1nc2ccccc2s1)[C@@H]1CCCN1S(=O)(=O)c1ccccc1F,17.3% (inactive)
6,CCOc1ccc(N(C(C)C(=O)N2CCCCCC2)S(C)(=O)=O)cc1 (stereo not given),-3.25% (inactive)
7,CCSc1nnc(NC(=O)CSc2nnc(-c3c[nH]c4ccccc34)n2CC)s1,40.4% (inactive)
8,O=C(/C=C1\NC2(CCCC2)Cc2ccccc21)C(=O)N/N=C/c1ccccc1O,-21.8% (inactive)
9,CCSc1nc2ccc(OC)cc2cc1C#N,5.68% (inactive)
10,O=C(C1CCCCC1)N1CCN(c2ncccn2)CC1,-7.76% (inactive)
11,COC(=O)c1[nH]c2ccc(C)cc2c1NC(=O)NC1CCCCC1,13.7% (inactive)
12,O=C1c2ccccc2C(=O)c2cc(N3CCCCC3)ccc21,5.87% (inactive)
13,N/C(=N\OC(=O)c1ccccc1)c1ccccn1,6.51% (inactive)
14,O=C(Nc1ccc(Cl)cc1)Nc1nnc(CSCc2ccc(Cl)cc2)s1,-9.55% (inactive)
15,Nc1ccn(C2CCCO2)c(=O)n1 (stereo not given),0.032% (inactive)
16,COc1ccc(C(=O)Nc2nnc(SCC(=O)NC3CC3)s2)cc1,5.05% (inactive)
17,CCOc1ccc(C(=O)Nc2nnc(SCC(=O)NCC3CCCO3)s2)cc1 (stereo not given),27.3% (inactive)
18,CSc1nc(C)cc(C)c1C#N,8.86% (inactive)
19,COC(=O)[C@@]1(C)[C@H]2C(=O)N(Cc3ccccc3)C(=O)[C@H]2[C@H]2CN=C(SCc3ccc(Cl)cc3)N21,-98.7% (inactive)
20,Cc1cccc(NC(=O)c2cnc3ccccn3c2=O)c1,-11.4% (inactive)
21,COCCNC(=O)C1CCC(CNS(=O)(=O)c2ccccc2)CC1 (stereo not given),-3% (inactive)
22,NC(=S)NN=Cc1nccc2c(C(F)(F)C(F)(F)C(F)(F)F)cccc12,-99.4% (inactive)
23,NC(=S)NN=Cc1nccc2c(C(F)(F)F)cccc12,-100% (inactive)

row,SMILES,"activity change, negative = inhibition"
1,O=C(Nc1ccccc1)c1cn2ccccc2n1,-9.66% (inactive)
2,COC(=O)CSc1ncnc2c1sc1nc3c(cc12)COC(C)(C)C3,-2.11% (inactive)
3,CCN(C(=O)c1cc(OC)c(OC)c(OC)c1)C1CCCCC1,7.62% (inactive)
4,C[C@H](NC(=O)N1CCn2c1nc1ccccc12)C(=O)NCC1CCCO1 (stereo not given in full),8.93% (inactive)
5,CCOC(=O)c1c(CSc2nc(C)cc(C)c2C#N)n(C)c2cc(Br)c(OC(C)=O)cc12,3.15% (inactive)
6,CC(=NNC(=S)N1CCCCCC1)c1cccc2cccnc12,-12% (inactive)
7,CCCc1c(C(=O)N/N=C(\C)c2ccccn2)nnn1-c1nonc1N,22.8% (inactive)
8,CC(=NNC(=S)N1CCCCC1)c1cccc(C)n1,-27.2% (inactive)
9,COC(=O)c1ccc(COc2ccccc2/C=C/C(=O)c2ccc(OCC(=O)O)cc2)cc1,-8.56% (inactive)
10,COC(=O)c1ccccc1NC(=O)CC(=O)Nc1ccccc1C(=O)OC,1.92% (inactive)
11,COc1cccc(C(=O)N2CCN(c3nc4cc(C)cc(C)c4cc3C#N)CC2)c1,-18% (inactive)
12,Cc1cc(=O)[nH]c(NN=Cc2cc(Br)ccc2O)n1,-97.9% (inactive)
13,COc1ccc(N2C(=O)C(=O)/C(=C(/O)c3ccc(C)cc3)C2c2cccnc2)cc1 (stereo not given),22.8% (inactive)
14,CCCC(=O)C1=C(O)C(C(=O)OC)C(C)(C)CC1=Nc1ccncc1 (stereo not given),19.7% (inactive)
15,Cc1csc(N=Nc2ccc(N(C)C)cc2)[n+]1[O-],-34.3% (inactive)
16,Cc1ccc2c(c1)N(CC(=O)N1CCCC1)C(=O)c1cccnc1O2,38.8% (inactive)
17,COc1ccccc1N1CCN(C(=O)CCC(=O)N2CCN(c3ccc(F)cc3)CC2)CC1,3.73% (inactive)
18,O=C(CSc1nnc(NC(=O)c2ccc3c(c2)OCO3)s1)NCc1ccco1,9.96% (inactive)
19,C/C(=N/NC(=O)c1cc(C2CC2)[nH]n1)c1cccs1,20.3% (inactive)
20,Cn1c(/C=C/c2ccccc2)nc2ccccc21,1.47% (inactive)
21,COc1cccc(/C=N/NC(=O)c2[nH]nc3c2CCc2ccccc2-3)c1O,-95.5% (inactive)
22,Cc1ccc2[nH]c(C(=O)N/N=C/c3ccccc3O)c(C)c2c1,4.04% (inactive)
23,Cn1c(=O)c2c(ncn2CC(=O)Nc2cc(S(=O)(=O)N3CCCCC3)ccc2O)n(C)c1=O,-5.88% (inactive)

row,SMILES,"activity change, negative = inhibition"
1,COc1ccc(CCNC(=O)CSc2ccsc2[N+](=O)[O-])cc1OC,-6.35% (inactive)
2,COC(=O)C(NS(=O)(=O)c1ccc(N2CCCC2=O)cc1)c1ccccc1 (stereo not given),-12.8% (inactive)
3,CC(C)(C)c1nc2c(s1)CCc1onc(-c3ccc(Br)cc3)c1-2,14.6% (inactive)
4,CN(C)c1ccc(C=Cc2ccnc3c(O)cccc23)cc1,11.2% (inactive)
5,COc1ccc(S(=O)(=O)N2CCN(CC(=O)Nc3ccc(C)c(F)c3)CC2)cc1,-19.7% (inactive)
6,Cc1cnc(NC(=O)c2ccccn2)s1,9% (inactive)
7,CC(=NNC(=S)Nc1ccccc1Cl)c1ccccn1,-97.9% (inactive)
8,C/C(=N/NC(=O)c1ccc(C(C)(C)C)cc1)c1ccccn1,-87.1% (inactive)
9,CC(=NNC(=S)Nc1ccccc1)c1ccccn1,-98.8% (inactive)
10,CCOc1cc(C(=O)OC(C)C(=O)Nc2ncc(Cl)cc2Cl)ccc1OCC(=O)N1CCOCC1 (stereo not given),12.4% (inactive)
11,CCCCCC(=O)N1C[C@@H](O)[C@H](n2cc(C3CC3)nn2)C[C@@H]1c1ccc(C)cc1,7.65% (inactive)
12,O=C(Nc1cnc2ccccn2c1=O)c1ccc(Cl)cc1Cl,-8.94% (inactive)
13,O=C(O)/C=C/c1ccc2ccccc2n1,-37.2% (inactive)
14,Cc1cc(C)nc(N/C(=N\S(=O)(=O)Cc2ccccc2)Nc2ccccc2Br)n1,-58.7% (inactive)
15,O=C1OCC2=C1C(c1ccc3c(c1)OCO3)c1cc3c(cc1O2)OCO3 (stereo not given),109% (inactive)
16,Cc1nc(Nc2nc3ccccc3o2)nc2c1CCC2,-4.15% (inactive)
17,Cc1cccc(C)c1Nc1nc2ccccc2o1,18.3% (inactive)
18,O=[N+]([O-])c1ccc2ncnc(N3CCN(Cc4ccc5c(c4)OCO5)CC3)c2c1,-93.3% (inactive)
19,CC(=C/c1ccccc1)/C=N/n1c(-c2ccncc2)n[nH]c1=S,-87.9% (inactive)
20,CCOC(=O)c1ccc(NC(=O)CSc2nc(N3CCOCC3)nc(N3CCOCC3)n2)cc1,-0.658% (inactive)
21,Cc1ccc(S(=O)(=O)N2c3ccccc3-c3c(ssc3=S)C2(C)C)cc1,0.776% (inactive)
22,Cc1cccc(-n2ncc3c(N4CCOCC4)ncnc32)c1,8.93% (inactive)
23,O=C(Cc1cccc2ccccc12)Nc1ccc(-c2cc3ccccc3oc2=O)cc1,5.22% (inactive)
